# Sampled rows, rich in hits. Any-hit rate of the full collection: about 9.5%.
# Pf growth 48h – P. falciparum growth inhibition at 48 hours (one generation); Potency, µM (highest dose often 28.7 µM), for the others: top-dose activity change, negative = inhibition, actives largely listed as inhibitors; 5.9% of 310,000 active; P. falciparum luciferase growth in erythrocytes, 48 h; active means well fitted inhibition curve with a large enough effect; inconclusive means small, poorly fitted or top-dose-only effect, or another doubt; inactive means no such curve, though single readings can be large or run the other way; further: on the % scale 0 is the no-effect control and ±100 the full control effect
#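 Growth was read as firefly luciferase luminescence after a 48 h, 37 C, 5% CO2 exposure of compounds to reporter-bearing P. falciparum cultures (0.1% parasitemia, 2% hematocrit final) in Albumax-supplemented RPMI 1640.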
# SARS PLP yeast – blocks SARS-CoV papain-like protease in a yeast assay. Potency, µM (titrated, usually from 32.9 µM), for the others: at the top dose activity, positive = growth rescue, hits mostly activators. 0.19% of 330,000 active. S. cerevisiae expressing SARS-CoV PLpro, growth rescue; further: 0% is about no effect; nearly all actives have a fitted effect of over 55% in size
# Pf growth 96h – inhibits malaria parasite growth, 96 h. Potency, µM (doses to about 28.7 µM), without a hit: top-dose activity change, negative = inhibition, usual class: inhibitors. P. falciparum luciferase reporter growth, 96 h. 6.9% of 320,000 active; active means well fitted inhibition curve with a large enough effect; inconclusive means small, poorly fitted or top-dose-only effect, or another doubt; inactive means no such curve, though single readings can be large or run the other way; further: on the % scale 0 is the no-effect control and ±100 the full control effect
#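 Parasite growth measured via integrated firefly luciferase reporter in P. falciparum. Infected erythrocytes at 2% hematocrit, 0.05% parasitemia final were treated 96 hours at 37 C under 5% CO2, and luminescence was read.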
# RE007 growth inh – less growth of the S. pombe RE007 Vpr strain | Potency, µM (highest dose often 92.2 µM), without a hit: at the highest dose activity change, negative = less growth, most hits filed as inhibitors | 0.21% of 360,000 active | S. pombe RE007 Vpr strain, BacTiter-Glo ATP luminescence, 24 h | AID 651644; active means well fitted falling curve with a large enough effect; inconclusive means small, poorly fitted or top-dose-only effect; inactive means no such curve, though single readings can be large or run the other way; further: on the % scale 0 is the no-effect control and ±100 the full control effect; nearly all actives have a fitted effect of over 50% in size
#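 Fission yeast strain RE007, carrying one chromosomally integrated HIV-1 vpr copy, was seeded at OD 0.01 in PMG+AL medium with 23 nL pinned compound. After 24 h at 30 °C and 99% humidity, viability was read by BacTiter-Glo luminescence.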
# NS1 function inh – inhibitors of influenza NS1 protein function; Potency, µM (top dose mostly 46.1 µM), for inactives: at the highest dose activity, positive = more growth; 0.4% of 270,000 active; further: actives are rising curves; nearly all actives have a fitted effect of over 50% in size
#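 Read-out: OD600 growth recovery of NS1-expressing budding yeast. Cells grown overnight at 30C in -URA glucose medium, washed, resuspended and diluted 1:100 in 2% galactose assay medium, pH 6.0. Same strain lacking NS1 served as positive control.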
# * hit, by the source's call; ? = inconclusive; . = no result given; [ ] = remark or other dose. Unless noted, the call rests on the fitted dose curve. Potency means the concentration at half of the fitted maximal effect.
SMILES,Pf growth 48h,SARS PLP yeast,Pf growth 96h,RE007 growth inh,NS1 function inh
CC1C(c2ccccc2)=Nn2c(=O)n(-c3ccccc3)c(=O)n21 (stereo unspecified),.,.,.,-21%,.
COc1cc(NC(=O)CN2C(=O)NC(C)(CCC(C)C)C2=O)cc(OC)c1 (stereo unspecified),-16%,2%,?,-2%,-1%
CCCOc1ccc(C(=O)Nc2ccc3c(c2)OCCO3)cc1,184%,-2%,-38%,44%,-6%
O=C(CC(=O)Nc1nc(C23CC4CC(CC(C4)C2)C3)cs1)NCCO,13µM*,-3%,9.3µM*,10%,1%
CC(C)(C)OC(=O)C[C@@H]1C/C=C\C[C@@H](CC(=O)N[C@H](CO)Cc2ccccc2)C(=O)N2CCC[C@H]2COC1=O,.,-13%,.,10%,.
CCOCCCN(C(=O)c1snc(C(N)=O)c1N)C(C(=O)NC1CCCC1)c1ccc(O)cc1 (stereo unspecified),-3%,0%,?,-7%,1%
COC(=O)C1=C(c2ccc3ccccc3c2)C[C@@H]2CC[C@H]1N2C(=O)NCC1CC1,3.3µM*,-3%,?,9%,.
O=C(COc1cccc2ccccc12)NNC(=O)Nc1ccccc1,46%,-8%,?,-4%,14%
CCN(CC)CCNc1nc2c(c(=O)[nH]c(=O)n2C)n1CC(O)COc1ccc(Cl)cc1Cl (stereo unspecified),?,-3%,12µM*,-11%,3%
O=C(c1cc2n(n1)C(C(F)(F)F)CC(c1ccco1)N2)N1CCc2ccccc2C1 (stereo unspecified),?,-14%,.,-1%,5%[9.22 µM]
Fc1cccc(NCCc2c[nH]c3ccccc23)n1,21%,-3%,35%,.,-7%
CCCCC(c1nnnn1CS(=O)(=O)c1ccc(C)cc1)N1CCN(c2ccccc2)CC1 (stereo unspecified),13µM*,-14%,.,-3%,7.1µM*
C/C=C(/C)C(=O)OC1c2c(ccc3ccc(=O)oc23)OC(C)(C)C1OC(C)=O (stereo unspecified),8.3µM*,8%,?,-6%,-13%
Cc1ccccc1CNS(=O)(=O)c1ccccc1[N+](=O)[O-],34%,-1%,0.66µM*,7%,-3%
CC(C)(C)C(=O)N1CCN(c2ccc(NC(=O)c3ccco3)cc2)CC1,-29%,0%,?,-10%,0%
CCOc1cc(C2C3=C(CCCC3=O)N(CCC(=O)O)C3=C2C(=O)CCC3)ccc1OS(=O)(=O)c1ccc(C)cc1,?,8%,?,22%,24%
CCN(CC)C(=O)C1=C(C)N(Cc2ccc(OC)cc2)C(=O)C(CC(=O)NC2CCCCC2)C1 (stereo unspecified),.,.,.,17%,.
CCCn1c(N2CCN(CC(=O)c3c[nH]c4ccccc34)CC2)nc2c1c(=O)[nH]c(=O)n2C,9.3µM*,4%,0.74µM*,-11%,3%
Cc1ccc(C)c(S(=O)(=O)N2CCN(C(=O)[C@@H](NC(=O)c3ccc(F)cc3)C(C)C)CC2)c1,9.3µM*,0%,?,6%,.
CCOC(=O)N1CCC(N2C(=O)c3ccccc3C2Nc2cc(C(=O)OC)cc(C(=O)OC)c2)CC1 (stereo unspecified),.,-5%,8.3µM*,-2%,-90%
COc1ccc(CCN2CCCn3c2nc2c3c(=O)[nH]c(=O)n2C)cc1OC,13%,0%,10%,5%,3%
COC(=O)c1ccc(NC(=O)C(OC)c2ccccc2)cc1 (stereo unspecified),-4%,-1%,2%,-2%,2%
Cc1ccc2c(c1)C1CN(C)CCC1N2C(=O)CCCN1C(=O)c2cccc3cccc(c23)C1=O (stereo unspecified),1.9µM*,-1%,3.7µM*,-5%,-2%
S=C(Nc1ccc2nccnc2c1)N1CCOCC1,58%,0%,?,14%,-2%
COc1ccc(/C=C2\Sc3ccc(C(=O)N4CCc5ccccc5C4)cc3N(C)C2=O)cc1,4%,21%,?,.,13%
COc1ccc(C(CNC(=O)Cc2ccccc2)N2CCCCC2)cc1 (stereo unspecified),-10%,1%,2%,-28%,2%
COc1ccccc1C(CNC(=O)c1ccc(C)c(S(=O)(=O)N2CCCCC2)c1)N1CCCC1 (stereo unspecified),?,-1%,10µM*,0%,.
CC(C)(C)NS(=O)(=O)c1cc(C(=O)Nc2sccc2C#N)ccc1Cl,2%,24%,21%,-5%,6%
C#CCCc1cscc1/C=[N+](\[O-])c1ccc(C(=O)OCC)cc1,8.3µM*,6%,?,-14%,.
CN1CCN(c2ccc(F)cc2N)CC1,23%,1%,?,0%,.
